# PubChem BioAssay AID1159580 (chemical genetic matrix, 2015)
# In all, about 5,500 compounds went through this assay and about 2,000 (36%) were called active. Inconclusive results (about 18%) are left out. The list shows a part of the results. A number with no mark means an inactive call. Cut-off read from the data, not from the text of the source: active = normalized growth mostly below about 0.91 (no sharp cut-off); inconclusive = no clear call, values can overlap the other calls; inactive = mostly above about 0.92.
# Test: chemical genetic growth profiling, strain panel (AID 1159580);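 note: tested at 20 µM; growth read once vehicle control cultures reached saturation at 30 °C; 1 = growth at the plate median or of vehicle wells; lower values mean less growth of the strain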
# Conditions: growth OD
# [1] = S. cerevisiae deletion strains, locus YAL013W, strain DEP1, hits give low values
# [2] = S. cerevisiae deletion strains, locus YCL061C, strain MRC1, hits give low values
# [3] = S. cerevisiae deletion strains, locus YDR150W, strain NUM1, hits give low values
# [4] = S. cerevisiae deletion strains, locus YGR229C, strain SMI1, hits give low values
# [5] = S. cerevisiae deletion strains, locus YHR030C, strain SLT2, hits give low values
# [6] = S. cerevisiae deletion strains, locus YJL187C, strain SWE1, hits give low values
# [7] = S. cerevisiae deletion strains, locus YJR075W, strain HOC1, hits give low values
# [8] = S. cerevisiae deletion strains, locus YMR307W, strain GAS1, hits give low values
# [9] = S. cerevisiae deletion strains, locus YNL128W, strain TEP1, hits give low values
# [10] = S. cerevisiae deletion strains, locus YPL055C, strain LGE1, hits give low values
# [11] = S. cerevisiae deletion strains, locus YPL241C, strain CIN2, hits give low values
structure (smiles),measurement,setting,value
CCCCS(=N)(=O)CCC(N)C(=O)O (centres undefined),normalized growth,[1],0.993
same,normalized growth,"S. cerevisiae deletion strains, locus YAL021C, strain ccr4, hits give low values",0.983
same,normalized growth,"S. cerevisiae deletion strains, locus YAL026C, strain drs2, hits give low values",1
same,normalized growth,"S. cerevisiae deletion strains, locus YAL030W, strain snc1, hits give low values",0.997
same,normalized growth,"S. cerevisiae deletion strains, locus YAL040C, strain CLN3, hits give low values",0.993
same,normalized growth,"S. cerevisiae deletion strains, locus YBL061C, strain skt5, hits give low values",0.999
same,normalized growth,"S. cerevisiae deletion strains, locus YBR009C, strain hhf1, hits give low values",1.02
same,normalized growth,"S. cerevisiae deletion strains, locus YBR023C, strain chs3, hits give low values",0.997
same,normalized growth,"S. cerevisiae deletion strains, locus YBR171W, strain sec66, hits give low values",0.999
same,normalized growth,"S. cerevisiae deletion strains, locus YBR231C, strain swc5, hits give low values",0.998
same,normalized growth,"S. cerevisiae deletion strains, locus YBR279W, strain paf1, hits give low values",0.993
same,normalized growth,"S. cerevisiae deletion strains, locus YCL011C, strain gbp2, hits give low values",0.988
same,normalized growth,"S. cerevisiae deletion strains, locus YCL016C, strain dcc1, hits give low values",1
same,normalized growth,"S. cerevisiae deletion strains, locus YCL061C, strain MRC1 (second series), hits give low values",0.997
same,normalized growth,[2],0.993
same,normalized growth,"S. cerevisiae deletion strains, locus YCL069W, strain vba3, hits give low values",0.992
same,normalized growth,"S. cerevisiae deletion strains, locus YCR088W, strain abp1, hits give low values",0.992
same,normalized growth,"S. cerevisiae deletion strains, locus YDL005C, strain med2, hits give low values",0.984
same,normalized growth,"S. cerevisiae deletion strains, locus YDL040C, strain nat1, hits give low values",0.994
same,normalized growth,"S. cerevisiae deletion strains, locus YDR001C, strain nth1, hits give low values",0.99
same,normalized growth,"S. cerevisiae deletion strains, locus YDR069C, strain doa4, hits give low values",1.01
same,normalized growth,"S. cerevisiae deletion strains, locus YDR137W, strain rgp1, hits give low values",0.973
same,normalized growth,[3],1.01
same,normalized growth,"S. cerevisiae deletion strains, locus YDR159W, strain sac3, hits give low values",1.02
same,normalized growth,"S. cerevisiae deletion strains, locus YDR195W, strain ref2",0.994
same,normalized growth,"S. cerevisiae deletion strains, locus YDR297W, strain sur2, hits give low values",0.993
same,normalized growth,"S. cerevisiae deletion strains, locus YDR334W, strain swr1, hits give low values",0.987
same,normalized growth,"S. cerevisiae deletion strains, locus YDR335W, strain msn5, hits give low values",0.99
same,normalized growth,"S. cerevisiae deletion strains, locus YDR363W, strain ESC2, hits give low values",0.992
same,normalized growth,"S. cerevisiae deletion strains, locus YDR392W, strain spt3, hits give low values",0.976
same,normalized growth,"S. cerevisiae deletion strains, locus YEL003W, strain gim4, hits give low values",0.994
same,normalized growth,"S. cerevisiae deletion strains, locus YEL037C, strain rad23, hits give low values",0.99
same,normalized growth,"S. cerevisiae deletion strains, locus YEL061C, strain CIN8 (second series), hits give low values",0.99
same,normalized growth,"S. cerevisiae deletion strains, locus YER002W, strain NOP16, hits give low values",0.979
same,normalized growth,"S. cerevisiae deletion strains, locus YER015W, strain faa2, hits give low values",0.996
same,normalized growth,"S. cerevisiae deletion strains, locus YER016W, strain bim1, hits give low values",0.996
same,normalized growth,"S. cerevisiae deletion strains, locus YER111C, strain swi4, hits give low values",0.983
same,normalized growth,"S. cerevisiae deletion strains, locus YER155C, strain BEM2 (second series), hits give low values",1.01
same,normalized growth,"S. cerevisiae deletion strains, locus YFR010W, strain ubp6, hits give low values",0.999
same,normalized growth,"S. cerevisiae deletion strains, locus YGL167C, strain pmr1, hits give low values",1
same,normalized growth,"S. cerevisiae deletion strains, locus YGL173C, strain kem1, hits give low values",1
same,normalized growth,"S. cerevisiae deletion strains, locus YGL227W, strain vid30, hits give low values",0.984
same,normalized growth,"S. cerevisiae deletion strains, locus YGL240W, strain doc1, hits give low values",1.01
same,normalized growth,"S. cerevisiae deletion strains, locus YGL253W, strain hxk2, hits give low values",1
same,normalized growth,[4],0.955
same,normalized growth,"S. cerevisiae deletion strains, locus YHR013C, strain ard1, hits give low values",0.979
same,normalized growth,"S. cerevisiae deletion strains, locus YHR027C, strain rpn1, hits give low values",0.99
same,normalized growth,[5],0.981
same,normalized growth,"S. cerevisiae deletion strains, locus YHR079C, strain IRE1, hits give low values",0.98
same,normalized growth,"S. cerevisiae deletion strains, locus YHR142W, strain chs7, hits give low values",0.979
same,normalized growth,"S. cerevisiae deletion strains, locus YJL092W, strain hpr5, hits give low values",1
same,normalized growth,"S. cerevisiae deletion strains, locus YJL095W, strain BCK1 (second series), hits give low values",0.995
same,normalized growth,"S. cerevisiae deletion strains, locus YJL095W, strain BCK1, hits give low values",0.983
same,normalized growth,"S. cerevisiae deletion strains, locus YJL115W, strain asf1, hits give low values",0.996
same,normalized growth,"S. cerevisiae deletion strains, locus YJL129C, strain trk1, hits give low values",0.986
same,normalized growth,"S. cerevisiae deletion strains, locus YJL154C, strain vps35, hits give low values",0.993
same,normalized growth,"S. cerevisiae deletion strains, locus YJL164C, strain tpk1, hits give low values",0.996
same,normalized growth,"S. cerevisiae deletion strains, locus YJL166W, strain qcr8, hits give low values",1
same,normalized growth,[6],0.994
same,normalized growth,"S. cerevisiae deletion strains, locus YJR066W, strain TOR1, hits give low values",0.9
same,normalized growth,[7],1
same,normalized growth,"S. cerevisiae deletion strains, locus YKL160W, strain elf1, hits give low values",0.997
same,normalized growth,"S. cerevisiae deletion strains, locus YKR026C, strain gcn3, hits give low values",0.986
same,normalized growth,"S. cerevisiae deletion strains, locus YKR091W, strain srl3, hits give low values",0.988
same,normalized growth,"S. cerevisiae deletion strains, locus YLL001W, strain dnm1, hits give low values",0.993
same,normalized growth,"S. cerevisiae deletion strains, locus YLL026W, hits give low values",0.993
same,normalized growth,"S. cerevisiae deletion strains, locus YLL041C, strain sdh2, hits give low values",0.988
same,normalized growth,"S. cerevisiae deletion strains, locus YLR027C, strain aat2, hits give low values",0.993
same,normalized growth,"S. cerevisiae deletion strains, locus YLR113W, strain HOG1, hits give low values",0.99
same,normalized growth,"S. cerevisiae deletion strains, locus YLR221C, strain rsa3, hits give low values",0.986
same,normalized growth,"S. cerevisiae deletion strains, locus YLR258W, strain gsy2, hits give low values",1
same,normalized growth,"S. cerevisiae deletion strains, locus YLR262C, strain YPT6 (second series), hits give low values",0.998
same,normalized growth,"S. cerevisiae deletion strains, locus YLR320W, strain mms22, hits give low values",0.99
same,normalized growth,"S. cerevisiae deletion strains, locus YLR342W, strain FKS1, hits give low values",0.993
same,normalized growth,"S. cerevisiae deletion strains, locus YLR357W, strain rsc2, hits give low values",1
same,normalized growth,"S. cerevisiae deletion strains, locus YLR370C, strain arc18, hits give low values",0.99
same,normalized growth,"S. cerevisiae deletion strains, locus YLR384C, strain iki3, hits give low values",1.01
same,normalized growth,"S. cerevisiae deletion strains, locus YML120C, strain ndi1, hits give low values",0.983
same,normalized growth,"S. cerevisiae deletion strains, locus YMR058W, strain fet3, hits give low values",0.999
same,normalized growth,"S. cerevisiae deletion strains, locus YMR125W, strain sto1, hits give low values",0.99
same,normalized growth,"S. cerevisiae deletion strains, locus YMR129W, hits give low values",0.959
same,normalized growth,"S. cerevisiae deletion strains, locus YMR205C, strain PFK2, hits give low values",1.02
same,normalized growth,"S. cerevisiae deletion strains, locus YMR231W, strain pep5, hits give low values",0.997
same,normalized growth,[8],1.01
same,normalized growth,"S. cerevisiae deletion strains, locus YNL071W, strain lat1, hits give low values",0.982
same,normalized growth,[9],0.991
same,normalized growth,"S. cerevisiae deletion strains, locus YNL175C, strain NOP13, hits give low values",0.97
same,normalized growth,"S. cerevisiae deletion strains, locus YNL183C, strain NPR1, hits give low values",0.929
same,normalized growth,"S. cerevisiae deletion strains, locus YNL197C, strain WHI3, hits give low values",0.94
same,normalized growth,"S. cerevisiae deletion strains, locus YNL209W, strain ssb2, hits give low values",0.991
same,normalized growth,"S. cerevisiae deletion strains, locus YNL224C, strain SQS1, hits give low values",0.986
same,normalized growth,"S. cerevisiae deletion strains, locus YNL248C, strain rpa49, hits give low values",0.991
same,normalized growth,"S. cerevisiae deletion strains, locus YNL322C, strain KRE1 (second series), hits give low values",0.998
same,normalized growth,"S. cerevisiae deletion strains, locus YNR049C, strain mso1, hits give low values",0.994
same,normalized growth,"S. cerevisiae deletion strains, locus YOR001W, strain rrp6, hits give low values",0.974
same,normalized growth,"S. cerevisiae deletion strains, locus YOR070C, strain gyp1, hits give low values",0.99
same,normalized growth,"S. cerevisiae deletion strains, locus YOR080W, strain dia2, hits give low values",0.99
same,normalized growth,"S. cerevisiae deletion strains, locus YOR083W, strain WHI5 (second series), hits give low values",0.95
same,normalized growth,"S. cerevisiae deletion strains, locus YOR083W, strain WHI5, hits give low values",1
same,normalized growth,"S. cerevisiae deletion strains, locus YOR106W, strain vam3, hits give low values",1.01
same,normalized growth,"S. cerevisiae deletion strains, locus YOR231W, strain MKK1, hits give low values",0.988
same,normalized growth,"S. cerevisiae deletion strains, locus YOR265W, strain rbl2, hits give low values",0.989
same,normalized growth,"S. cerevisiae deletion strains, locus YOR270C, strain vph1, hits give low values",0.99
same,normalized growth,"S. cerevisiae deletion strains, locus YOR290C, strain snf2, hits give low values",0.949
same,normalized growth,"S. cerevisiae deletion strains, locus YPL051W, strain arl3, hits give low values",0.992
same,normalized growth,[10],0.999
same,normalized growth,"S. cerevisiae deletion strains, locus YPL078C, strain atp4, hits give low values",0.994
same,normalized growth,"S. cerevisiae deletion strains, locus YPL106C, strain sse1, hits give low values",0.991
same,normalized growth,"S. cerevisiae deletion strains, locus YPL240C, strain hsp82, hits give low values",0.998
same,normalized growth,[11],0.998
same,normalized growth,"S. cerevisiae deletion strains, locus YPL256C, strain CLN2, hits give low values",0.988
COc1ccc(CNc2ccccc2-c2nc3ccccc3[nH]2)cc1,normalized growth,[1],0.967
same,normalized growth,"S. cerevisiae deletion strains, locus YBR229C, strain ROT2, hits give low values",0.944
same,normalized growth,[2],0.941
same,normalized growth,"S. cerevisiae deletion strains, locus YDL101C, strain DUN1, hits give low values",0.937
same,normalized growth,"S. cerevisiae deletion strains, locus YDL134C, strain PPH21, hits give low values",0.87 (active)
same,normalized growth,[3],0.934
same,normalized growth,"S. cerevisiae deletion strains, locus YEL061C, strain CIN8, hits give low values",0.861 (active)
same,normalized growth,"S. cerevisiae deletion strains, locus YGR078C, strain PAC10, hits give low values",0.952
same,normalized growth,[4],0.95
same,normalized growth,[5],0.431 (active)
same,normalized growth,"S. cerevisiae deletion strains, locus YHR087W, strain rtc3, hits give low values",0.92
same,normalized growth,[6],0.978
same,normalized growth,"S. cerevisiae deletion strains, locus YJR043C, strain POL32, hits give low values",0.957
same,normalized growth,[7],0.937
same,normalized growth,"S. cerevisiae deletion strains, locus YKL190W, strain CNB1, hits give low values",0.881 (active)
same,normalized growth,"S. cerevisiae deletion strains, locus YLR039C, strain RIC1, hits give low values",0.529 (active)
same,normalized growth,"S. cerevisiae deletion strains, locus YLR058C, strain SHM2 (second series), hits give low values",0.956
same,normalized growth,"S. cerevisiae deletion strains, locus YLR085C, strain ARP6, hits give low values",0.514 (active)
same,normalized growth,"S. cerevisiae deletion strains, locus YLR262C, strain YPT6, hits give low values",0.648 (active)
same,normalized growth,"S. cerevisiae deletion strains, locus YML094W, strain GIM5, hits give low values",0.882
same,normalized growth,"S. cerevisiae deletion strains, locus YMR219W, strain ESC1, hits give low values",0.983
same,normalized growth,"S. cerevisiae deletion strains, locus YMR263W, strain SAP30, hits give low values",0.948
same,normalized growth,[8],0.52 (active)
same,normalized growth,[9],0.917
same,normalized growth,"S. cerevisiae deletion strains, locus YNL153C, strain GIM3, hits give low values",0.959
same,normalized growth,"S. cerevisiae deletion strains, locus YNL298W, strain CLA4 (second series), hits give low values",0.789 (active)
same,normalized growth,"S. cerevisiae deletion strains, locus YNL322C, strain KRE1, hits give low values",0.978
same,normalized growth,"S. cerevisiae deletion strains, locus YNR030W, strain Alg12, hits give low values",0.867 (active)
same,normalized growth,"S. cerevisiae deletion strains, locus YOL006C, strain TOP1, hits give low values",0.57 (active)
same,normalized growth,[10],0.797
same,normalized growth,[11],0.818 (active)
same,normalized growth,"S. cerevisiae deletion strains, locus YPR135W, strain CTF4, hits give low values",0.498 (active)
same,normalized growth,"S. cerevisiae strains, strain wild type, hits give low values",0.881 (active)
